# In PubChem BioAssay AID720709 (National Center for Advancing Translational Sciences (NCATS), 2013):
# Out of some 360,000 compounds screened, about 520 (0.14%) were called active. A call without a number means that no potency is given here. Roughly 3% stayed inconclusive and do not appear here. The call rests on the fitted dose curve; in most records, active means well fitted inhibition curve with a large enough effect; inconclusive means small, poorly fitted or top-dose-only effect; inactive means no such curve, though single readings can be large or run the other way. For the sample, actives were picked, then their nearest neighbours and some compounds at random.
# Biological target: Rap guanine nucleotide exchange factor 3 (Homo sapiens) (UniProt O95398)
# Assay: qHTS for Antagonist of cAMP-regulated guanine nucleotide exchange factor 3 (EPAC1): primary screen; further: nearly all actives have a fitted effect of over 50% in size
# Conditions: EPAC1 GEF assay, Rap1b-BODIPY-GDP exchange fluorescence; series mostly up to 115 µM
# Excerpt: In multi-cellular eukaryotic organisms, the effects of cAMP are transduced by two ubiquitously-expressed intracellular cAMP receptors, the classic protein kinase A/cAMP-dependent protein kinase (PKA/cAPK) and the more recently discovered exchange protein directly activated by cAMP/cAMP-regulated guanine nucleotide exchange factor (EPAC/cAMP-GEF). Both PKA and EPAC are ubiquitously expressed in all tissues, and an increase in intracellular cAMP levels will lead to the activation of both PKA and EPAC. Therefore, careful dissections of the individual role and relative contribution of EPAC and PKA within the overall cAMP signaling in various model systems are critical for further elucidating the mechanism of cAMP signaling. To date no EPAC-specific antagonists and agonist, as well as isoform-specific agonists have been reported, and developing EPAC-specific pharmacological probes to determine the physiological functions that EPAC play in the overall cAMP-mediated signaling remains a major challenge within the research field. Furthermore, identified regulators of EPAC may lead to new mechanism-based therapeutic strategies specifically targeting the EPAC / cAMP-signaling components as EPAC has been implicated to play important roles in major human pathological conditions such as diabetes, heart disease, and cancer. This qHTS will be used to screen the Molecular Libraries Small Molecule Repository (MLSMR) as a concentration-titration series using the NCGC unique quantitative screening (qHTS) platform to find inhibitors for EPAC1. In addition, this assay will also be used as a counterscreen for the EPAC2 qHTS. This fluorescent based assay is developed and validated for EPAC1 that measures exchange using EPAC effector Rap1 complex with BODIPY-GDP, a GDP analog with a tethered fluorophores. Inhibitors are identified by monitoring the change in fluorescence signal as the exchanged free BODIPY-GDP has a reduced fluorescence compared to Rap1-bound BODIPY-GDP. Decrease in signal (inhibition) is the desired outcome for the EPAC1 antagonist while no activity in this assay is desired for the EPAC2 antagonist counterscreen. de Rooij, J., Zwartkruis, F. J., Verheijen, M. H., Cool, R. H., Nijman, S. M., Wittinghofer, A., and Bos, J.L. (1998) Nature 396, 474-477 [2] Kawasaki, H., Springett, G. M., Mochizuki, N., Toki, S., Nakaya, M., Matsuda, M., Housman, D. E., and Graybiel, A. M. (1998) Science 282, 2275-2279 NIH Chemical Genomics Center [NCGC] NIH Molecular Libraries Probe Centers Network [MLPCN] MLPCN Grant: NS066510 Assay Submitter (PI): Xiaodong Cheng, The University of Texas, Medical Branch
# Briefly, three uL of reagents (100 nM EPAC1, 250 nM RAP1B-BODIPY-GDP, 50 uM GDP) were dispensed into a 1536-well Greiner black solid-bottom medium binding assay plate. Controls and test compounds (23 nL) were transferred to the plate via a Kalypsys pin tool equipped with a 1536-pin array. The plates were centrifuged at 1,000 rpm for 15 seconds followed by 5 minute incubation at room temperature. The assay plates were read at 5 minute intervals for 30 minutes in the ViewLux plate reader using 480nm excitation and 540nm emission filters. The results were normalized to the […] positive control ATA and DMSO.
# Potency means the concentration at half of the fitted maximal effect.
# Rap guanine nucleotide exchange factor 3 (Homo sapiens), sequence (O95398 whole entry, looked up): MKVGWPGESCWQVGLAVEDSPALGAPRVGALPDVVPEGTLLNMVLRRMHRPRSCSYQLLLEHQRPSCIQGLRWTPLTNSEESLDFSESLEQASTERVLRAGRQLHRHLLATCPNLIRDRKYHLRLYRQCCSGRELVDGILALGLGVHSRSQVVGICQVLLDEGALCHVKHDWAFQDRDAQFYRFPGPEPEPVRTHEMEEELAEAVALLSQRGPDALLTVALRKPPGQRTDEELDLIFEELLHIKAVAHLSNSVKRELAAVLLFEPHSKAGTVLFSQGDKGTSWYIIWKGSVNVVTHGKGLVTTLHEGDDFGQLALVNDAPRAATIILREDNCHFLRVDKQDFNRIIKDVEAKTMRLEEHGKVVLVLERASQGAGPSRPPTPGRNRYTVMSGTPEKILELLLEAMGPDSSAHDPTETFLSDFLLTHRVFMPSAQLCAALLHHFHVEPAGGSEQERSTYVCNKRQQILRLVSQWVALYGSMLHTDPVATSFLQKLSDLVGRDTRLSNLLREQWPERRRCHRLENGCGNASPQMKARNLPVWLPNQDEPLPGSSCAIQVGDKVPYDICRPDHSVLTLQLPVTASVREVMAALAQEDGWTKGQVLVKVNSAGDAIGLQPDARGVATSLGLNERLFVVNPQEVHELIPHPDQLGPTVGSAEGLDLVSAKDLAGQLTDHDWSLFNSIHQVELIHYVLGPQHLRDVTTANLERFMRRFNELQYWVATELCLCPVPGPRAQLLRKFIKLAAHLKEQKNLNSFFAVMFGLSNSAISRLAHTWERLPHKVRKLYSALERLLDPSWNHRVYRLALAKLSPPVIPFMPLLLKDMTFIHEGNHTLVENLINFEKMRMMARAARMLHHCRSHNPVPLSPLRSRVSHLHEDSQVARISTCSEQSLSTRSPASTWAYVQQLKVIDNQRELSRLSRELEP
row,Compound,Potency
1,N#Cc1ccc(-c2nc3c(Cl)cc(C(F)(F)F)cn3c2Cc2ccccc2C(F)(F)F)cc1,inactive
2,CCOc1ccc(Br)cc1S(=O)(=O)Nc1ccc(S(=O)(=O)Nc2cc(C)on2)cc1,39.8 µM (active)
3,O=c1[nH][nH]c2c1[C@H](c1ccc(Cl)cc1)O[C@H](CCc1ccccc1)C2,inactive
4,O=S1(=O)CC(N2CCN(CCO)CC2)CN1Cc1cn(Cc2cccc(Cl)c2)nn1 (centres undefined),inactive
5,CCCCc1c(-c2ccc(Br)cc2)ncn1CCc1ccccc1OC,inactive
6,COC(=O)[C@@]1(Sc2ccc(C)cc2)CC(=O)N(c2cccc(SC)c2)[C@@H]1c1ccccc1,inactive
7,COC(=O)c1ccc2c(c1)S(=O)(=O)NC2C (centres undefined),inactive
8,CCCCCc1c(-c2ccc(OC)c(OC)c2)ncn1CCc1ccccc1OC,inactive
9,CC1(C(=O)NCc2ccccc2)CSCC(=O)N1CCCN1CCOCC1 (centres undefined),inactive
10,COc1ccc(C(=O)NCC[N+](C)(C)C)cc1,inactive
11,COC(=O)c1ccc2nc(-c3ccc(F)cc3)c(Cc3ccc(C)cc3)n2c1,inactive
12,Oc1c(Cl)cc(Cl)c(Cl)c1Cc1c(O)c(Cl)cc(Cl)c1Cl,70.8 µM (active)
13,O=C(CCc1ccccc1Cl)Nc1ccc(S(=O)(=O)Nc2nccs2)cc1,inactive
14,CCOc1ncccc1C(=O)NNC(=O)c1cccc(S(=O)(=O)Nc2ccccc2OC)c1,inactive
15,CC1(C(=O)NCc2ccccc2)CSCC(=O)N1CCCn1ccnc1 (centres undefined),inactive
16,O=C1NC[C@H](CCCCN2C[C@H](Cc3ccc(O)cc3)N(CCc3ccccc3)C(=O)C2=O)N(CCc2ccccc2)C1=O,inactive
17,CCC(C(=O)NCc1ccccc1)n1c(Cc2cc(F)cc(F)c2)nc2ccccc21 (centres undefined),inactive
18,Nc1[nH]c(C(=O)c2ccccc2)c(-c2ccncc2)c1C(=O)NCc1cccc2ccccc12,inactive
19,Cc1cc(Br)cn2c(Cc3ccsc3)c(-c3ccc(C#N)cc3)nc12,inactive
20,CCOC(=O)[C@]12CCCC=C1N(CCC1=CCCCC1)C(=O)[C@H](CC(=O)NCCCCc1ccccc1)C2,inactive
21,Cc1ccc(-c2c(N)nc3ncccn23)cc1,inactive
22,O=C(C[C@H]1CC[C@@H](NC(=O)c2ccncc2)[C@@H](CO)O1)NCC1CC1,inactive
23,COc1ccc(C2OC(CCc3ccccc3)Cc3[nH]c(=S)[nH]c(=O)c32)cc1 (centres undefined),inactive

row,Compound,Potency
1,O=C(Nc1ccc(S(=O)(=O)Nc2nccs2)cc1)c1cc(=O)[nH]c2ccccc12,inactive
2,COc1ccc2c(C)c(CCC(=O)NC3CC3)c(=O)oc2c1C,inactive
3,COc1ccc([C@H]2CC(=O)C[C@@H](CCn3cc(CC4CCCC4)nn3)O2)cc1,inactive
4,COC(=O)[C@@]12C[C@@H](CC(=O)NCCCCc3ccccc3)C(=O)N(CCc3ccc(OC)c(OC)c3)C1=CCC(C)(C)C2,inactive
5,Cc1c(CC(=O)N2CCN(C(=O)C3COc4ccccc4O3)CC2)c(=O)oc2c(O)c(O)ccc12 (centres undefined),100 µM (active)
6,O=c1ccc2c(-c3ccccc3S(=O)(=O)O)c3ccc(O)c(O)c3oc-2c1O,56.2 µM (active)
7,Cc1ccc(S(=O)(=O)N[C@H](CO)C(C)C)cc1,inactive
8,CC(C)c1ccc2c(c1)c(SC(C)(C)C)c(CC(C)(C)C(=O)O)n2Cc1ccc(Cl)cc1,25.1 µM (active)
9,CCCCCCN1CCN(C2CN(Cc3cn(Cc4ccc(F)cc4)nn3)S(=O)(=O)C2)CC1 (centres undefined),inactive
10,CC1(C)OC(=O)C2=C(C[C@@H](C3CC3)O[C@H]2c2ccc(Cl)cc2)O1,inactive
11,COc1ccc(-c2cc3n(n2)CCc2nc4ccccc4n2-3)cc1,inactive
12,CC1Cc2[nH][nH]c(=O)c2C(C2CCCC2)O1 (centres undefined),inactive
13,CCCCCn1nnnc1-c1nc2cc3ccccc3cc2[nH]c1=O,inactive
14,COC(=O)[C@]12CCCCC=C1N(Cc1ccccc1)C(=O)[C@H](CC(=O)NCc1ccc(C)o1)C2,inactive
15,COC(=O)[C@@]12C[C@@H](CC(=O)NCCCCc3ccccc3)C(=O)N(Cc3ccccc3)C1=CCC(C)(C)C2,inactive
16,CCOc1ccc(CC(=O)Nc2ccc(S(=O)(=O)Nc3cc(C)on3)cc2)cc1OCC,inactive
17,COc1ccc(C(=O)C(OP(=O)(OC)OC)c2ccccc2OC)cc1 (centres undefined),inactive
18,CSCCC(C(=O)NC(C)(C)C)n1c(-c2ccccc2)nc2ccccc21 (centres undefined),inactive
19,Cc1cc(Br)cn2c(Cc3ccccc3C(F)(F)F)c(-c3ccc(Cl)cc3)nc12,inactive
20,O=C(NCc1ccc(F)cc1F)[C@@H]1CCCN1C(=O)[C@@H]1CCCN1C(=O)c1cccc(Cl)c1,inactive
21,Cc1nccn1-c1ccc(NC(=O)[C@H]2O[C@@H](n3ccc(=O)[nH]c3=O)[C@H](O)[C@@H]2O)cc1,inactive
22,CCC(c1nc2ccccc2[nH]1)n1c(=O)c(-c2cccs2)nc2ccccc21 (centres undefined),inactive
23,CC(C)OC(=O)CC(=O)CC(O)c1cccc([N+](=O)[O-])c1 (centres undefined),inactive

row,Compound,Potency
1,Oc1cccc2cc(-c3ccncc3)cnc12,inactive
2,CC1CN(C(=O)c2ccccc2NS(=O)(=O)c2cccc([N+](=O)[O-])c2)CC(C)O1 (centres undefined),inactive
3,CC(C)c1cc(Cn2c3ccccc3c(=O)n2C(C)Cn2cc(C3CC3)nn2)on1 (centres undefined),inactive
4,Cc1[nH]c2ccccc2c1C(=O)c1cc([C@H](NC(=O)OC(C)(C)C)C(C)C)sc1N,inactive
5,O=C(Nc1ccc(F)cc1)C(CCc1ccccc1)N1CCN(CC(=O)N2CCCC2)CC1 (centres undefined),inactive
6,COc1ccc(NC(=O)C(c2ccncc2)n2c(=O)c(-c3cc4ccccc4[nH]3)nc3ccccc32)cc1 (centres undefined),inactive
7,CCC(=O)N1Cc2cc(C(=O)NCc3cccc(F)c3)nc(-c3cccc(C4=CCCC4)c3)c2[C@H]1CCO,inactive
8,COC(=O)[C@]12CCCCC=C1N(Cc1ccc3c(c1)OCO3)C(=O)[C@H](CC(=O)N1CCOCC1)C2,inactive
9,Cc1ccc2nc(-c3ccco3)c(Cc3cccc(Cl)c3)n2c1,inactive
10,CC1(C)OC(=O)C2=C(C[C@@H](C3CCCCC3)O[C@@H]2c2ccc(Cl)cc2)O1,inactive
11,CN1CCN(c2ccc3c(c2)OC[C@H](Cc2ccccc2)NS3(=O)=O)CC1,inactive
12,COC(=O)C[C@@H]1C=C[C@@H](NC(=O)c2ccc3c(c2)OCO3)[C@@H](CO)O1,inactive
13,COC(=O)C[C@H]1C=C[C@H](NC(=O)c2ccc(F)cc2)[C@@H](CO)O1,inactive
14,C[C@@H]1CC2=C(C(=O)OC(C)(C)O2)[C@@H](C2CC2)O1,inactive
15,CCOC(=O)c1cc2cc(OC)ccc2n1C1CCN(C)CC1,inactive
16,COC(=O)c1ccc2nc(-c3ccc(C)cc3)c(Cc3ccc(OC)cc3C)n2c1,inactive
17,COCCNC(=O)C1C(=O)Nc2ccccc2C(=O)N1c1ccc2c(c1)OCCO2 (centres undefined),inactive
18,CC(C)C[C@H]1CNC(=O)C(=O)N1C[C@H]1CCCN1C[C@H](Cc1ccc(O)cc1)N1C[C@H](CC(C)C)N(CC2CCCCCC2)C(=O)C1=O,inactive
19,CCCCn1nnnc1C(c1cc2ccccc2o1)N(C)Cc1ccc(Cl)c(Cl)c1 (centres undefined),inactive
20,CC(C)(C)C1CCC(=O)N2CCC[C@]2(c2ccccc2)C1 (some centres undefined),inactive
21,OC(c1ccccc1)(c1ccccc1)C1CCN(CCCOc2ccccc2)CC1,inactive
22,CO[C@@H]1CN(C)C(=O)c2cc(NC(=O)C3CC3)ccc2OC[C@H](C)N(C(=O)CN2CCOCC2)C[C@@H]1C,inactive
23,CC1(C)OC(=O)C2=C(C[C@@H](C3CCCC3)O[C@@H]2c2ccc(Cl)cc2)O1,inactive

row,Compound,Potency
1,CCCCC[C@H](C)N1C[C@@H](COCc2ccccc2)Oc2cc(N3CCC[C@@H]3CO)ccc2S1(=O)=O,inactive
2,N#Cc1c(-c2ccccc2)nc(SCc2cccc(C(F)(F)F)c2)[nH]c1=O,70.8 µM (active)
3,COc1ccc(C(C(=O)NCc2ccccc2)n2c(=O)c(-c3ccccc3)nc3ccccc32)cc1 (centres undefined),inactive
4,Cc1cc2nc(-c3ccc(F)cc3)c(Cc3ccsc3)n2c(C)c1Br,inactive
5,Cc1ccc(Cc2c(-c3ccc(Cl)cc3)nc3c4ccccc4ccn23)cc1,inactive
6,O=c1[nH]c(SCc2cccc(F)c2)nc2ccccc12,inactive
7,CCOC(=O)[C@]12CCCC=C1N(CCC1=CCCCC1)C(=O)[C@H](CC(=O)N1CCSCC1)C2,inactive
8,CC(C)C[C@H]1CNC(=O)C(=O)N1C[C@@H]1CCCN1C[C@H](Cc1ccccc1)N1C[C@H](CC(C)C)N(CC2CCCCCC2)C(=O)C1=O,inactive
9,O=C1C(Sc2cccc(F)c2)=C[C@@]2(O)CC[C@@H](O)[C@]1(Sc1cccc(F)c1)[C@H]2O,inactive
10,FC(F)(F)c1cccc(-c2nc3ccccc3n2C(c2ccccc2)c2nc3ccccc3[nH]2)c1 (centres undefined),inactive
11,CCCNC(=O)c1cc2c(c(-c3cccc(-c4ccc(C#N)cc4)c3)n1)[C@@H](CCO)N(C(=O)CC)C2,inactive
12,CC(=O)CSc1nc(CCc2ccccc2)c(C#N)c(=O)[nH]1,inactive
13,Cc1ccc(C(=O)Nc2c(-c3ccccc3)[nH][nH]c2=O)cc1,inactive
14,C=CCC[C@@H](CCCCC)OC(=O)/C=C/[C@@H](O)[C@H](O)C[C@H](O)CC=C,inactive
15,CCOC(=O)N1CCN(C(=O)C[C@@H]2C[C@@]3(C(=O)OC)CCCCC=C3N(CCC3=CCCCC3)C2=O)CC1,inactive
16,O=C(NCc1ccccn1)[C@@H]1CCCN1C(=O)[C@@H]1CCCN1C(=O)c1ccccc1,inactive
17,Cc1ccc(-c2nc3c(C)cc(Br)cn3c2Cc2ccccc2)cc1,inactive
18,COc1ccc(C(=O)Nc2cccc(/C=C(/CCC(=O)O)c3nc4ccccc4s3)c2)cc1,35.5 µM (active)
19,Nc1nc2c(Br)ccc(Br)c2cc1C(=O)NCCc1ccccc1,inactive
20,CCOC(=O)[C@]12CCC=C1N(Cc1ccco1)C(=O)[C@H](CC(=O)N1CCSCC1)C2,inactive
